# In the library only some 27% were active in any assay of this set; here they are far more common.
# Cav32 inh: inhibitors of human Cav3.2 T-type calcium channel | O95180 | Cav3.2-expressing cells, Fluo-4 calcium fluorescence FDSS; active compounds read low | B-score at 10 µM | actives 4% (n = 100,000) | AID 449739;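 active = single-dose well whose peak fluorescence ratio is a statistical outlier from its plate by either plate-standardised score or position-corrected B-score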
# CYP2C9 inhib: blocks human cytochrome P450 2C9; P11712; CYP2C9 Supersomes, luciferin-H conversion, luminescence; inhibition, % at 5 µM; actives 20% (n = 96,000); AID 777;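 active = blocking of liver enzyme CYP2C9 beyond about 50% at 5 µM, limit read from the data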
# Target sequence (P11712 whole entry, looked up): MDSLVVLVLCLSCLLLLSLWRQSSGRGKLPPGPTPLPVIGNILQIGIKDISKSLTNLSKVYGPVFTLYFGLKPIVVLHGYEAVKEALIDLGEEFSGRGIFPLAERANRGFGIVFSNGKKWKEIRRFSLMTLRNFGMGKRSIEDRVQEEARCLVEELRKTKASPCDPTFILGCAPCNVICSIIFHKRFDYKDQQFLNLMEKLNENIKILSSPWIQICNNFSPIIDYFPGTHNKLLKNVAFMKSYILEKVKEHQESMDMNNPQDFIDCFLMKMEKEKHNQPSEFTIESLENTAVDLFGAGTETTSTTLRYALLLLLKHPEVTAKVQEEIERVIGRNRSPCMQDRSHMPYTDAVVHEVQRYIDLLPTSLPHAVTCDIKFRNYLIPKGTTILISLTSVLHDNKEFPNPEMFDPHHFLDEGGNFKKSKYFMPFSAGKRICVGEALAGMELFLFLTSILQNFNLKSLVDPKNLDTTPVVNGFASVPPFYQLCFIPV
# CYP2C9 act: increases human cytochrome P450 2C9 activity; actives 1.4% (n = 96,000); P11712; AID 1024; activation factor at 5 µM; recombinant CYP2C9, luciferin-H conversion, luminescence; active compounds read high; factor 1 = untreated enzyme, 0 = blocked;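 active = activation factor of 2 or more for CYP2C9 at a 5 µM dose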;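 note: 0 = sulfaphenazole-blocked wells and 1 = vehicle-only wells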
# CYP2C19 inhib: human CYP2C19 inhibition; CYP2C19 Supersomes, luciferin-H EGE luminescence, 30 min; inhibition, % at 5 µM; actives 21% (n = 96,000);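 active = CYP2C19 inhibition above a set limit at 5 µM in the primary screen, cut at about 50% in these data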;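 note: plate controls were negative control wells for no effect and 2.5 mM tranylcypromine positive control for full effect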
# CYP2C19 act: activators of human cytochrome P450 2C19. P33261. 96,000 tested, under 10 active. activation factor at 5 µM. recombinant CYP2C19, luciferin-H EGE luminescence; active compounds read high; 0 = fully inhibited enzyme, 1 = untreated enzyme. AID 1025;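 active = activation factor of at least 2 at 5 µM in the primary screen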;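 note: 0 = wells with 2.5 mM tranylcypromine and 1 = vehicle-only wells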
# Numbers without * were called inactive; . = no result shown.
SMILES,Cav32 inh,CYP2C9 inhib,CYP2C9 act,CYP2C19 inhib,CYP2C19 act
COc1ccc(NC(=O)CCN2CCC(C)CC2)cc1,0.97,7,0.9,8,0.9
CCOC(=O)N1CCC(NS(=O)(=O)c2ccc3c(c2)OCC(=O)N3)CC1,-0.34,2,1,1,1
COCCNC(=O)C1CC(=O)N(CCc2ccccc2)C1 (configuration not stated),0.056,-13,1.1,22,0.8
Cc1ccccc1OCCCC(=O)Nc1ccc2c(c1)OCO2,-1.6,39,0.6,63*,0.4
COc1ccc(CNC(=O)Cc2csc(Nc3nc(=S)[nH]c4ccccc34)n2)cc1,.,86*,0.1,66*,0.3
CCOC(=O)c1ccc(NS(=O)(=O)N2CCCCCC2)cc1,-3.6,68*,0.3,9,0.9
CN(C)c1ccc(/C=C/C(=O)c2cccc(Br)c2)cc1,-7.5*,44,0.6,93*,0.1
COc1cccc(C(=O)OCn2nnc3ccccc3c2=O)c1,0.5,12,0.9,81*,0.2
COC(=O)c1ccc(C(=O)OC)c(NC(=O)CSc2ccccn2)c1,-1.4,47,0.5,48,0.5
Cc1cc(C(=O)CN(Cc2ccc(F)cc2)S(=O)(=O)c2ccc3c(c2)OCCO3)c(C)n1C,-2.9*,66*,0.3,60*,0.4
Cc1noc(C)c1COc1ccc(C(=O)OCC(=O)NC2CCCCC2C)cc1 (configuration not stated),-0.038,59*,0.4,27,0.7
Cc1cc(C(=O)CSc2n[nH]c(N)n2)c(C)n1-c1cccc(F)c1,-0.24,52*,0.5,90*,0.1
COc1ccc(OC)c(C(c2nnnn2CCC(C)C)N2CCN(C(=O)c3ccco3)CC2)c1 (configuration not stated),-0.85,74*,0.3,67*,0.3
CCc1ccc(CCC(=O)Nc2ccc(C)cc2C)o1,-0.97,-30,1.3,79*,0.2
CCOc1cc(C)c(S(=O)(=O)Nc2ccc(F)cc2)cc1C,-1.8,97*,0,100*,0
CC1(C)CC(=O)c2c(-c3cccs3)n[nH]c2C1,0.47,52*,0.5,79*,0.2
O=C(COc1ccccc1Cl)NCc1ccncc1,0.88,78*,0.2,94*,0.1
NC1=NC(c2ccccc2Cl)n2c(nc3ccccc32)N1 (configuration not stated),-0.66,-3,1,-3,1
CCOC(=O)C(=Cc1ccc(OCc2ccc([N+](=O)[O-])cc2)c(OC)c1)C(=O)OCC,-0.11,53*,0.5,-2,1
Cc1c(C(=O)Oc2cccc3ccccc23)cnn1-c1ccccc1,-1,40,0.6,67*,0.3
COc1ccc(OC)c(NC(=S)NN2CCN(C)CC2)c1,0.18,0,1,30,0.7
Cc1cccc(-n2nnc(C(=O)N3CCc4ccccc4C3)c2N)c1,-4.7*,-223,3.2*,12,0.9
CCOC(=O)C1C(=O)CC(C)(O)C(C(=O)OCC)C1c1cc(Br)ccc1OC (configuration not stated),-1,32,0.7,29,0.7
COc1cccc(OC)c1C(=O)N1CCN(Cc2ccccc2C(F)(F)F)CC1,-2.6,91*,0.1,94*,0.1
O=c1nc(N2CCOCC2)ccn1Cc1ccc(Br)cc1,0.53,-23,1.2,-1,1
SMILES,Cav32 inh,CYP2C9 inhib,CYP2C9 act,CYP2C19 inhib,CYP2C19 act
O=C(NC1CCCCC1)N1CCSC1=Nc1ccccc1,-4*,23,0.8,2,1
CCCOC(=O)C1=C(C)NC2=C(C(=O)CCC2)C1c1cc(OC)ccc1OC (configuration not stated),0.0097,78*,0.2,67*,0.3
CCCCn1c(SCC(=O)Nc2nnc(C)s2)nc2c1c(=O)n(C)c(=O)n2C,0.25,15,0.8,8,0.9
COc1ccc(CNC(=O)C(C#N)c2nc3ccccc3nc2N2CCN(C)CC2)cc1 (configuration not stated),0.73,46,0.5,58*,0.4
Cn1c(SCc2cccc(Cl)c2)nc(C(F)(F)F)cc1=O,-0.77,11,0.9,26,0.7
Oc1ccc(C=NCC2COc3ccccc3O2)cc1 (configuration not stated),0.51,27,0.7,9,0.9
COc1ccccc1OCC(=O)NC1CCCCCC1,1.9,-5,1,43,0.6
CCOC(=O)c1cc2sccc2n1CC(=O)N1CCCC1,-1.7,24,0.8,44,0.6
CCC1=NN(C(=O)C(=O)Nc2ccc(OC)cc2)C(O)(C(F)(F)F)C1 (configuration not stated),-0.94,12,0.9,14,0.9
Cn1c(CSc2nnc(SCc3ccccc3)s2)nc2ccccc21,-4.3*,19,0.8,60*,0.4
CSc1nncc(=O)[nH]1,0.58,-13,1.1,-9,1.1
Cc1ccc(C)c(S(=O)(=O)NCc2ccc(C(=O)N3CCC(Cc4ccccc4)CC3)cc2)c1,-3.9*,-30,1.3,33,0.7
O=C(Nc1ccc(F)cc1)C1CCC(N2C(=O)c3ccccc3C2=O)CC1 (configuration not stated),-0.032,51*,0.5,78*,0.2
Cc1ccc(C)c(C(=O)N(Cc2nc(-c3ccc(Cl)cc3)no2)C(C)C)c1,.,88*,0.1,83*,0.2
CCn1cc(/C=N\NC(=O)c2ccc3c(c2)c(C)c(C)n3Cc2ccccc2)c(C)n1,-6.6*,9,0.9,73*,0.3
O=C(O)c1ccc2c(c1)C(=O)N(Cc1ccccc1)C2=O,.,8,0.9,2,1
CCOc1ccc(N(CC(=O)OC)S(=O)(=O)c2ccc3c(c2)n(C)c(=O)c(=O)n3C)cc1,1,56*,0.4,11,0.9
Cc1cc(NCCCN2CCOCC2)n2ncc(-c3ccccc3)c2n1,2.8,88*,0.1,41,0.6
CC(NC(=O)Cn1c(NCCO)nc2ccccc21)c1ccccc1 (configuration not stated),0.43,31,0.7,28,0.7
COc1ccc(OC)c(S(=O)(=O)N2CCC(C(=O)NC(C)c3ccccc3)CC2)c1 (configuration not stated),0.094,-192,2.9*,39,0.6
CCc1ccc(-c2nc(CSCC(=O)N3CCN(c4ccccn4)CC3)c(C)o2)cc1,-6.8*,64*,0.4,36,0.6
O=S(=O)(/N=C(\c1ccccc1)N1CCOCC1)c1cccs1,.,-1,1,-4,1
CN(c1ccc(C(=O)Nc2ccccc2Sc2ccccc2)cc1)S(C)(=O)=O,.,46,0.5,30,0.7

# Screens (PubChem BioAssay)
